Results as given in PubChem BioAssay (EPA / NIEHS).
Values joined by “and” are separate entries in the source; they are usually repeats but may differ in a detail not shown here. Identical values can stand only once. Inconclusive results are not listed. Active and inactive are the calls of the source. How the source made its calls, unless noted: active means hit-call score of the fitted dose curve at least 0.9, where 1 is the maximum; inconclusive means response in the unintended direction; inactive means score below 0.9.

Biological target: Ratio of Nucleoli Translocation and Cytoplasm, AR (gene 367) (UniProt P10275)
Assay: UPITT_HCI_U2OS_AR_TIF2_Nucleoli_Cytoplasm_Ratio_Agonist: University of Pittsburgh U2OS Androgen Receptor-Transcriptional Intermediary Factor 2 (AR-TIF2) Agonism High Content Imaging Assay for Ratio of Nucleoli Translocation and Cytoplasm (AID 2284000);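 further: hits raise the red nucleolar to cytoplasm ratio above vehicle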
Settings: not given
Summary of the method: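 Read-out first: nucleolar-to-cytoplasm ratio of red (AR-RFP) signal, quantified by high-content imaging in U2OS cells co-expressing TIF2-GFP. Activity is scored as signal increase over DMSO. Single-point screening used 20 uM final (0.2% DMSO).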

Chain of Ratio of Nucleoli Translocation and Cytoplasm, AR (gene 367) (P10275 whole entry, looked up): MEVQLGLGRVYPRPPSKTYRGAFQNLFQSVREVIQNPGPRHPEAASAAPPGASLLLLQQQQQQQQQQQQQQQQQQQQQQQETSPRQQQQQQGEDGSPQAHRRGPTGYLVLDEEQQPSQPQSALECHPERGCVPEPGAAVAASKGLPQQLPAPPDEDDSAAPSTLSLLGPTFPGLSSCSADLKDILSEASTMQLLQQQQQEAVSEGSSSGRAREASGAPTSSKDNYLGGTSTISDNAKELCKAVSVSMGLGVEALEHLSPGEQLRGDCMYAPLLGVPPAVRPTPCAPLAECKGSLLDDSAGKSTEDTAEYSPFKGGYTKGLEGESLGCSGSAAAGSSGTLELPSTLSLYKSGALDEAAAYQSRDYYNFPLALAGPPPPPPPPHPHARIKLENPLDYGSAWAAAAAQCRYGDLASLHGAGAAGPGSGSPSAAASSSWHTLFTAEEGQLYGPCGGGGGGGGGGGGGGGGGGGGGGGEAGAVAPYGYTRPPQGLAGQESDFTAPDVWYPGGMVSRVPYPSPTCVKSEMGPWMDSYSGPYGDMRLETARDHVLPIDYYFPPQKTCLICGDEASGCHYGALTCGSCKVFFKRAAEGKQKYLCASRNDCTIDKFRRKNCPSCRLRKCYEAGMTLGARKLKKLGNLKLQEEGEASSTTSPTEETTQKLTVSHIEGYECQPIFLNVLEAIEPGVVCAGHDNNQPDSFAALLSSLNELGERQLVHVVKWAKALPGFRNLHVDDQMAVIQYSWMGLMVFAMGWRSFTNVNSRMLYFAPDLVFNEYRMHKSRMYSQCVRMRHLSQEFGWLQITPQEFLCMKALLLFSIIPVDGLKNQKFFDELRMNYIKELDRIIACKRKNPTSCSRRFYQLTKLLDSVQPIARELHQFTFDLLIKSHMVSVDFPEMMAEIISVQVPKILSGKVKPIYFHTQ

Structure (SMILES)	outcome	AC50
CC12CC1(C)C(=O)N(c1cc(Cl)cc(Cl)c1)C2=O (stereo not given)	inactive	–
Cc1ccc2ccccc2c1C	inactive	–
CN(CCCC(=O)c1cccnc1)N=O	inactive	–
CC(C)c1cccc(C(C)C)c1O	inactive	–
COP(=O)(OC)O/C(=C\Cl)c1cc(Cl)c(Cl)cc1Cl	–	50 µM (active)
COP(=S)(OC)Oc1ccc(Sc2ccc(OP(=S)(OC)OC)cc2)cc1	inactive	–
Cc1ccccc1C(=O)Nc1cccc(OC(C)C)c1	inactive	–
C[C@H]1O[C@@H](O[C@H]2[C@@H](O)C[C@H](O[C@H]3[C@@H](O)C[C@H](O[C@H]4CC[C@@]5(C)[C@H](CC[C@@H]6[C@@H]5CC[C@]5(C)[C@@H](C7=CC(=O)OC7)CC[C@]65O)C4)O[C@@H]3C)O[C@@H]2C)C[C@H](O)[C@@H]1O	inactive	–
CC(=O)[O][Hg][c]1ccccc1	inactive	–
CCOP(=S)(OCC)Oc1nc(Cl)c(Cl)cc1Cl	inactive	–
O=[N+]([O-])c1ccc(O)c([N+](=O)[O-])c1	inactive	–
CCC(=O)C(CC(C)N(C)C)(c1ccccc1)c1ccccc1 (stereo not given)	inactive	–
C=CCc1ccc(OC)cc1	inactive	–
Clc1ccc(COC(Cn2ccnc2)c2ccc(Cl)cc2Cl)cc1 (stereo not given)	–	74.4 µM (active)
c1cc[c]([Hg][c]2ccccc2)cc1	inactive	–
CC(C)CCCCCCOC(=O)c1ccccc1C(=O)OCCCCCCC(C)C	inactive	–
O=C1C2(Cl)C3(Cl)C4(Cl)C(Cl)(Cl)C5(Cl)C3(Cl)C1(Cl)C5(Cl)C24Cl (stereo not given)	–	13.1 µM (active)
Cl/C=C\C[N+]12CN3CN(CN(C3)C1)C2	inactive	–
C[C@H]1CCCC(=O)CCC/C=C/c2cc(O)cc(O)c2C(=O)O1	–	84.8 µM (active)
COP(=S)(OC)Oc1cc(Cl)c(Cl)cc1Cl	inactive	–
CC(C)(c1ccc(OCC2CO2)cc1)c1ccc(OCC2CO2)cc1 (stereo not given)	inactive	–
CCSC(C)CC1CC(=O)C(C(CC)=NOC/C=C/Cl)=C(O)C1 (stereo not given)	inactive	–

System: not listed separately
Assay: CCTE_Simmons_MITO_basal_resp_rate: CCTE's HepG2 Seahorse XF Respirometric Screening Assay at Basal Respiratory State, Simmons Lab (AID 2284001; active means hit-call score of the fitted dose curve at least 0.9, where 1 is the maximum; inactive means score below 0.9)
Settings: actives raise or lower the signal
Summary of the method: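 HepG2 respirometry; 7-pt titration 125 nM–100 uM final; kinetic OCR at 6 min intervals for 72 min; n=3 biological, technical singles; DMSO baseline, gain or loss fit; fenpyroximate (decrease) and 2,4-DNP (increase) controls.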

Structure (SMILES)	outcome	AC50
O=C(O)C(F)(F)C(F)(F)C(F)(F)C(F)(F)C(F)(F)C(F)(F)C(F)(F)C(F)(F)C(F)(F)C(F)(F)F	inactive	–
C[C@]12CCC(=O)C[C@@H]1CC[C@@H]1[C@@H]2CC[C@]2(C)[C@@H](O)CC[C@@H]12	inactive	–
CC(C)(C)CC(C)(C)c1ccc(O)cc1	–	27.6 µM (active)
O=C(Nc1ccc2[nH]ccc2c1)c1cc2cc(F)ccc2n1Cc1cccc(F)c1	inactive	–
CC(=O)[O][Hg][c]1ccccc1	–	13.1 µM (active)
CCOP(=S)(OCC)Oc1nc(Cl)c(Cl)cc1Cl	inactive	–
CC(C)(c1ccccc1)c1ccc(O)c(C(C)(C)c2ccccc2)c1	inactive	–
O=[N+]([O-])c1ccc(O)c([N+](=O)[O-])c1	–	13 µM (active) and 10.3 µM (active)
C=C(C)C(=O)[O][Sn]([CH2]CCC)([CH2]CCC)[CH2]CCC	–	6.57 µM (active)
CCCCCCCCc1ccc(O)cc1	–	50 µM (active)
CCC(C)(C)c1ccc(O)c(C(C)(C)CC)c1	–	38 µM (active)
O=C1C2(Cl)C3(Cl)C4(Cl)C(Cl)(Cl)C5(Cl)C3(Cl)C1(Cl)C5(Cl)C24Cl (stereo not given)	–	54 µM (active)
COc1cc(-c2ccc(N)c(OC)c2)ccc1N	inactive	–
